PubChem BioAssay AID1572 (National Center for Advancing Translational Sciences (NCATS), 2009)
Results filed as inconclusive are left out. Calls of active or inactive are those of the source. The call rests on the fitted dose curve; in most records, active means well fitted curve in either direction with a large enough effect; inconclusive means small, poorly fitted or top-dose-only effect; inactive means flat fitted curve, though single readings scatter.

Assay: Total Fluorescence Confirmation Counterscreen for Inhibitors of the Interaction of Thyroid Hormone Receptor and Steroid Receptor Coregulator 2
Details: Texas Red total fluorescence, TRbeta/SRC2 FP artifact counterscreen; series mostly up to 92.2 µM
Text: NIH Molecular Libraries Probe Production Network [MLPCN] NIH Chemical Genomics Center [NCGC] MLPCN Grant: DK058080 Assay Provider: R. Kip Guy, St. Jude Children's Research Hospital NCGC Assay Overview: Thyroid receptor (TR) regulates many homeostatic processes including basal metabolism, cardiovascular function, body weight, and lipid trafficking. TR modulators are potential therapeutics for obesity and hyperlipidemias but current thyroid analogs have undesirable side effects, particularly cardiac stimulation. To identify inhibitors that specifically prevent the interaction of TR with the steroid receptor coregulator 2 (SRC2), a fluorescence polarization assay was screened. This assay detects interaction of the ligand-binding domain of human TRbeta with a Texas Red labeled SRC2 peptide, corresponding to a 20 amino acid region of the nuclear receptor interaction domain (Arnold et al., 2006). Total fluorescence (555 nm excitation and 632 nm emission) was measured to identify potential fluorescent and light absorbing compounds. Such compounds may be artifacts that interfere with the fluorescence polarization assay. This assay is a confirmation assay for AID 1479. Arnold, L. A.; Estebanez-Perpina, E.; Togashi, M.; Shelat, A.; Ocasio, C. A.; McReynolds, A. C.; Nguyen, P.; Baxter, J. D.; Fletterick, R. J.; Webb, P.; Guy, R. K. A high-throughput screening method to identify small molecule inhibitors of thyroid hormone receptor coactivator binding. Sci STKE 2006, p 13.
NCGC Assay Protocol Summary: For screening, 5 uL/well 0.6 uM TRbeta and 20 nM SRC2 Texas Red in protein buffer (20mM Tris hydrochloride, 100mM NaCl, 10% glycerol, 1mM EDTA, 0.01% NP-40, 1mM DTT, 1uM T3 and 5% DMSO) was dispensed into black solid 1536-well plates (Grenier) using a solenoid-based dispenser. Following transfer of 23 nL compound or DMSO vehicle by a pin tool, the plates were centrifuged 15 s at 1000 RPM and incubated 5 hr at ambient temperature. The plates were read by an Envision (Perkin Elmer) to detect fluorescence polarization of SRC2 Texas Red (555 nm excitation and 632 nm emission). Data were normalized to unbound (all components except TRbeta) and bound SRC2 Texas Red controls. Total fluorescence (TF) was calculated as follows: TF = S + 2P where S and P are fluorescence readings in the parallel and perpendicular channels, respectively. In this assay, we provide % activity data for each concentration as well as potencies for the active compounds.

| Structure (SMILES) | outcome |
| --- | --- |
| CCCCCn1c(N)c(C(=O)NCc2cccs2)c2nc3ccccc3nc21 | inactive |
| CN1CC[C@@]2(C)c3cc(O)ccc3N(C)C2O1 (stereo partly specified) | inactive |
| Cc1[nH]n(-c2ccccc2)c(=O)c1C(c1ccc([N+](=O)[O-])cc1)c1c(C)[nH]n(-c2ccccc2)c1=O | inactive |
| COP(=S)(OC)Oc1ccc([N+](=O)[O-])cc1 | inactive |
| CCn1nc(-c2cccs2)nc2c(=O)n(C)c(=O)nc1-2 | inactive |
| O=C(O)CC1OCC=C2CN3CCC45C6=CC(=O)C(=O)C([N+](=O)[O-])=C6NC4C1C2CC35 (stereo unspecified) | inactive |
